Drawing on PubChem BioAssay (NCATS), this text covers outcome, Potency and Z-AUC for four compounds.

Inconclusive results are not listed. The source made the active and inactive calls. Unless noted, calls follow the shape of the dose curve; as a rule, active = well fitted curve in the direction sought with a large enough effect; inconclusive = small, poorly fitted or top-dose-only effect, or another doubt; inactive = no such curve, though single readings can be large; an effect the other way counts as inactive or inconclusive.

The target of assay [1] is N-terminal Xaa-Pro-Lys N-methyltransferase 1 (Homo sapiens) (UniProt Q9BV86). The experiment in a line: Confirmatory qHTS for Inhibitors of N-terminal methyltransferase 1 (NTMT1): MTaseGlo Assay (AID 1645874).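 Also: luminescence from SAH made as NTMT1 methylates SPKRIA peptide using SAM; series mostly up to about 100 µM; 0% = DMSO control and -100% = no-enzyme control; nearly all actives have a fitted effect of over 65% in size.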 In a few lines: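 MTase-Glo luminescence measured SAH formed by 125 nM NTMT1 from 100 uM SAM and 1 uM SPKRIA peptide over 30 min at room temperature, following 15 min compound preincubation. Percent inhibition against no-enzyme and DMSO controls gave 4-parameter Hill fits.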
Background: In qHTS, concentration-response curves come from the screen itself.

In assay [2] the target is Phospholipid hydroperoxide glutathione peroxidase GPX4 (Homo sapiens) (UniProt P36969). The experiment in a line: Primary qHTS Assay for Inhibitors of Recombinant Selenoprotein Glutathione Peroxidase 4 (GPX4) (AID 1845192). Also: nearly all actives have a fitted effect of over 65% in size. The essentials:
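Steps: GPX4 plus compound, 30 min RT; add GR/GSH/NADPH master mix; start with cumene hydroperoxide; read 340/450 nm fluorescence at 0 and 15 min. Finals were 200 nM GPX4, 1 mM GSH, 0.5 mM CHP, 0.5 mM NADPH, 100 nM GR.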

Assay [3] is described as follows: qHTS drug screen for cell cycle checkpoint inhibitors in PARPi-resistant BRCA-mutant ovarian cancer cell lines. (AID 1963452; calls by dose curve). To be noted: PEO1/OlaR viability, CellTiter-Glo luminescence, 96 h, stronger effect = lower value. The essentials: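 PEO1, PEO4 and PEO1/OlaR ovarian cancer cells, 600 per well, exposed 96 h at 37C to a dilution series. Viability read by CellTiter-Glo luminescence, normalized to DMSO and empty wells; activity summarized as Z-AUC.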

The target in assay [4] is Tumor susceptibility gene 101 protein (Homo sapiens) (UniProt Q99816). The experiment in a line: qHTS Assay for Iinhibitors of HIV-1 Budding by Blocking the Interaction of PTAP/TSG101: Hit Validation (AID 651600). Also: potency is read from the fitted curve at half-maximal effect; nearly all actives have a fitted effect of over 70% in size. The essentials: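 FITC-PTAP peptide (50 nM final) binding to Tsg101 binding domain (10 uM final) was measured by polarization after 20 min at r.t. with compounds, in 10 mM HEPES pH 7.5 buffer with 0.15 M NaCl and 0.01% Tween 20.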

The target in assay [5] is Rap guanine nucleotide exchange factor 3 (Homo sapiens) (UniProt O95398). The experiment in a line: Confirmatory qHTS for antagonist of cAMP-regulated guanine nucleotide exchange factor 3 (EPAC1) (AID 1645880).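 Also: plate controls were DMSO only for no effect and full effect of the ATA control for full effect; nearly all actives have a fitted effect of over 55% in size.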 In a few lines:
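Released BODIPY-GDP fluoresces less than Rap1-bound BODIPY-GDP; the signal is followed at 480/540 nm at 5-min intervals over 30 min, after 5 min at room temperature. Reactions contain 100 nM EPAC1, 250 nM RAP1B-BODIPY-GDP and 50 uM GDP; results are normalized to ATA and DMSO.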

Assay [6] shares this target. The experiment in a line: Confirmatory qHTS for agonist of cAMP-regulated guanine nucleotide exchange factor 3 (EPAC1) (AID 1645881). Also: nearly all actives have a fitted effect of over 75% in size. Also: potency is read from the fitted curve at half-maximal effect.
Assay [7] deals with Rap guanine nucleotide exchange factor 4 (Homo sapiens) (UniProt Q8WZA2). The experiment in a line: Confirmatory qHTS for agonist of cAMP-regulated guanine nucleotide exchange factor 4 (EPAC2) (AID 1645884).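 Also: nucleotide exchange releases bodipy-GDP from Rap1 and this lowers its fluorescence; nearly all actives have a fitted effect of over 65% in size.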 Also: potency is read from the fitted curve at half-maximal effect.
Assay [8] shares this target. The experiment in a line: Confirmatory qHTS for antagonist of cAMP-regulated guanine nucleotide exchange factor 4 (EPAC2) (AID 1645885). Also: nearly all actives have a fitted effect of over 25% in size. Also: potency is read from the fitted curve at half-maximal effect.
The target in assay [9] is Rap guanine nucleotide exchange factor 3 (Homo sapiens) (UniProt O95398). The experiment in a line: Counterscreen qHTS for antagonist of cAMP-regulated guanine nucleotide exchange factor 3 (EPAC1) (AID 1645888). Also: % of control where 0% means no effect. The essentials: (§1)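 Rap1B–BODIPY-GDP (250 nM) with 50 uM GDP; compounds pin-transferred to 9.74 nM–152 uM final (activator) or from 7.32 nM upwards (inhibitor). Fluorescence Ex/Em 480/540 nm read at 5 and 30 min, then after adding cAMP or buffer, at room temperature.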
Background: The purpose of a counterscreen is to sort out artefacts and off-target activity.

For assay [10] the target is unchanged. The experiment in a line: Counterscreen qHTS for agonist of cAMP-regulated guanine nucleotide exchange factor 3 (EPAC1) (AID 1645889). Also: potency is read from the fitted curve at half-maximal effect; nearly all actives have a fitted effect of over 40% in size. In a few lines: as §1
Assay [11] deals with Cytochrome P450 3A4 (Homo sapiens) (UniProt P08684). The experiment in a line: qHTS Assay for Inhibitors and Substrates of Cytochrome P450 3A4 (AID 884). Also: potency is read from the fitted curve at half-maximal effect; nearly all actives have a fitted effect of over 50% in size. The essentials: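 Luminescent readout of luciferin produced by CYP3A4 (20 nM) dealkylation of Luciferin-PPXE, 25 uM (its KM). NADPH-driven reaction ran 60 min at RT after 10 min compound preincubation; data scaled to 57 uM ketoconazole as 100% inhibition.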

The target is the same in assay [12]. The experiment in a line: qHTS Assay for Activators of Cytochrome P450 3A4 (AID 885). Also: nearly all actives have a fitted effect of over 65% in size. In a few lines: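 Luminescent readout of luciferin formed from 25 uM Luciferin-PPXE (KM level) by 20 nM CYP3A4 in 200 mM KPO4, with 60 min NADPH-driven reaction at room temperature after 10 min compound exposure. Ketoconazole (57 uM) defined 100% inhibition.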
Assay [13] is described as follows: Confirmation and Secondary Assay for Modulators of Hemoglobin Beta Chain Splicing at IVS2 654 locus (AID 910).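 Also: HeLa cells stably carrying EGFP split by mutant beta-globin IVS2-654 intron; potency is read from the fitted curve at half-maximal effect; potency of activators that raise GFP signal by restoring correct splicing.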 In a few lines: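 HeLa cells stably expressing EGFP interrupted by β-globin IVS2-654 intron, seeded overnight in Opti-MEM/2% FCS, then treated 2 days at 37 °C. Restored splicing read as total peak GFP intensity per well by laser scanning cytometry (488 nm excitation, 500–520 nm emission); 500 nM antisense PNA as control.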

In assay [14] the target is Ubiquitin carboxyl-terminal hydrolase 1 (Homo sapiens) (UniProt O94782). The experiment in a line: Inhibitors of USP1/UAF1: Pilot qHTS (AID 504865). Also: potency is read from the fitted curve at half-maximal effect; nearly all actives have a fitted effect of over 35% in size. In a few lines:
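Deubiquitinase activity followed as kinetic rhodamine fluorescence release from 150 nM Ub-Rho. 1 nM USP1/UAF1 with compound, after 15 min room-temperature preincubation, in HEPES pH 7.8 buffer containing TCEP, EDTA, BSA and Tween-20.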

Chain of Rap guanine nucleotide exchange factor 3 (Homo sapiens) (O95398 whole entry, looked up): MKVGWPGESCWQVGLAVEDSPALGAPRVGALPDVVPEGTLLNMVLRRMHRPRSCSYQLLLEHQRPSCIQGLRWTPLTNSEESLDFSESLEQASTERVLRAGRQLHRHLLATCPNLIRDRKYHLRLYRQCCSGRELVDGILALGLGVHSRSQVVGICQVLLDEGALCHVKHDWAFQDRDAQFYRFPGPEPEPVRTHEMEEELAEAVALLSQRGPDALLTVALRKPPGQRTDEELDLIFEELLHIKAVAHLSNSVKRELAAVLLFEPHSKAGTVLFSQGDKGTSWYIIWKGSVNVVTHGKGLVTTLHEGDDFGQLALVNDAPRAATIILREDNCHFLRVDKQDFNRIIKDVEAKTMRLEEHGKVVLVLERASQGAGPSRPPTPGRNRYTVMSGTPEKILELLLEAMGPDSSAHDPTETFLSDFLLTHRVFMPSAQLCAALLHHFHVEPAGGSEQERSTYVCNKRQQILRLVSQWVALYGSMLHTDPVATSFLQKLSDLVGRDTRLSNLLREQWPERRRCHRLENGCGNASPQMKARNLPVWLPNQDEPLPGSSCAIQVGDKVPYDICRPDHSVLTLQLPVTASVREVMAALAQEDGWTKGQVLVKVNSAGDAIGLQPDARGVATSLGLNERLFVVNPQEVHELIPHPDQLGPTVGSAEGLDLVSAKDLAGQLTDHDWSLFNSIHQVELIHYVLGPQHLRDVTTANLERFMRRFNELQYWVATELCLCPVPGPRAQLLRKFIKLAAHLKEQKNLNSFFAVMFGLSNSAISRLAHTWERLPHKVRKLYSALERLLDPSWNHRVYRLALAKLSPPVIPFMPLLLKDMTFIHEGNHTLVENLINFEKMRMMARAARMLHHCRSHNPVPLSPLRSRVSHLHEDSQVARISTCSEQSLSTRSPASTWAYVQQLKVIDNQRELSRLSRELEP
Chain of Rap guanine nucleotide exchange factor 4 (Homo sapiens) (Q8WZA2 whole entry, looked up): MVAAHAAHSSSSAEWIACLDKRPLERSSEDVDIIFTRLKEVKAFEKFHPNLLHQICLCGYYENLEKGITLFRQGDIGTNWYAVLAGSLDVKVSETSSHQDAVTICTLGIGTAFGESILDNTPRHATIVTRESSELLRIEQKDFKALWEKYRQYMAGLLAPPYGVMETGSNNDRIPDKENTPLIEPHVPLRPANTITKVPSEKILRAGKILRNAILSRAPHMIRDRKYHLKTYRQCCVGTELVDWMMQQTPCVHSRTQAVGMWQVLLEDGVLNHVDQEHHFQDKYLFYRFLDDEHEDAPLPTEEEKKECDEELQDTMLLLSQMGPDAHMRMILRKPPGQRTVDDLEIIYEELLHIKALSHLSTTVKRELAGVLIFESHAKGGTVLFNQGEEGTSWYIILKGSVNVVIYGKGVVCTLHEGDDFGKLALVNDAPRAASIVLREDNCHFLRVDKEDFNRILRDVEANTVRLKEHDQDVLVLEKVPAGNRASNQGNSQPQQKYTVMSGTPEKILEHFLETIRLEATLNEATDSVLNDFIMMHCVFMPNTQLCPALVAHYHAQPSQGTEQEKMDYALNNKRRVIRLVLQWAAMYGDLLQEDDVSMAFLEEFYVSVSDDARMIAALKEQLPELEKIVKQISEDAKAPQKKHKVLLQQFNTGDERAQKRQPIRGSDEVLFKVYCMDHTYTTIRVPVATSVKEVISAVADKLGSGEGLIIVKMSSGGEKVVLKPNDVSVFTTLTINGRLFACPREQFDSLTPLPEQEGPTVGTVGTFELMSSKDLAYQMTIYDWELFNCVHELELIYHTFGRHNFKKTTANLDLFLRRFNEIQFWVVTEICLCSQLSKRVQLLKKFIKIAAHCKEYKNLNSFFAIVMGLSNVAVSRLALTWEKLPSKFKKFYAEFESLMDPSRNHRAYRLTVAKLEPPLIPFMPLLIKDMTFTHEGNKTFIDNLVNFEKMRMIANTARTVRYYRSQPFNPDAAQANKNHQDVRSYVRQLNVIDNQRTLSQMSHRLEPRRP
Chain of Cytochrome P450 3A4 (Homo sapiens) (P08684 whole entry, looked up): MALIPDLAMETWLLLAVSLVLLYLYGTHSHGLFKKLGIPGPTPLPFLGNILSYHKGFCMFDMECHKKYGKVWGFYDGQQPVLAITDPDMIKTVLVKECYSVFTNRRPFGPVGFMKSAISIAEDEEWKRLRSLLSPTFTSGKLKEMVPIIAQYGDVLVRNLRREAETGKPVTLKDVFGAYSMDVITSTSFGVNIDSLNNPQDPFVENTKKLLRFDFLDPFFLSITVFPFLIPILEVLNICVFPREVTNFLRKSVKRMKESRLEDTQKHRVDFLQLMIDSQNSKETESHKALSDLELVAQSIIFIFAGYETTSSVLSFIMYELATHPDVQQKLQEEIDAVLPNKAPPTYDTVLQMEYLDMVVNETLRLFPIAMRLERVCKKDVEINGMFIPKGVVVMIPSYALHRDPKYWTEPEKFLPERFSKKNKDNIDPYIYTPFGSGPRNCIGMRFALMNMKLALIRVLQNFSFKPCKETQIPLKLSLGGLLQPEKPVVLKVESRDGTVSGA
Chain of Phospholipid hydroperoxide glutathione peroxidase GPX4 (Homo sapiens) (P36969 whole entry, looked up): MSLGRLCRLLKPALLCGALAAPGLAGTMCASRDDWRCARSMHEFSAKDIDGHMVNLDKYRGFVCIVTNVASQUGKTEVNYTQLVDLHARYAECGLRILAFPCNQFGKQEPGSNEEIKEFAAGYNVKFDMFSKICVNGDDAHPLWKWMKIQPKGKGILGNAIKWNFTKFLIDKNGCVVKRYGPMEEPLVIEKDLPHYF
Chain of Ubiquitin carboxyl-terminal hydrolase 1 (Homo sapiens) (O94782 whole entry, looked up): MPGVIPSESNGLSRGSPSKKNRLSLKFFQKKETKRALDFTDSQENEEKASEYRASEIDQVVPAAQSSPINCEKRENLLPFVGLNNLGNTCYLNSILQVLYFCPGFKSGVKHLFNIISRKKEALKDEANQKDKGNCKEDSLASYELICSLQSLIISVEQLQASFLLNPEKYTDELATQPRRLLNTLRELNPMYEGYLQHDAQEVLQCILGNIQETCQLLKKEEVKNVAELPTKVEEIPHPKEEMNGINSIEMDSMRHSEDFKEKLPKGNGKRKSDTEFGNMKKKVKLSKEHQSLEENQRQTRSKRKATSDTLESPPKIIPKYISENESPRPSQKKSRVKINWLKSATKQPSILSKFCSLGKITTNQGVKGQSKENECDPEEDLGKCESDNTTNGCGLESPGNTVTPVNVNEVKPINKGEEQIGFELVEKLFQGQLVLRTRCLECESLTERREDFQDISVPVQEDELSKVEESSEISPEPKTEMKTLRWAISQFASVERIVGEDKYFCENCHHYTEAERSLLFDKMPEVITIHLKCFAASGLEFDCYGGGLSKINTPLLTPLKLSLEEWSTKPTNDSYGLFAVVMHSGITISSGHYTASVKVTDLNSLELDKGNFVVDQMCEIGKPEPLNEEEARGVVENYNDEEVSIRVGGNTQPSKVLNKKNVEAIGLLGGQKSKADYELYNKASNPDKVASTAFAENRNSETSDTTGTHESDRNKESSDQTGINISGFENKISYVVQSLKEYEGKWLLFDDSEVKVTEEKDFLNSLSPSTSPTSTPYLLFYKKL
Chain of Tumor susceptibility gene 101 protein (Homo sapiens) (Q99816 whole entry, looked up, the tested form may be a part): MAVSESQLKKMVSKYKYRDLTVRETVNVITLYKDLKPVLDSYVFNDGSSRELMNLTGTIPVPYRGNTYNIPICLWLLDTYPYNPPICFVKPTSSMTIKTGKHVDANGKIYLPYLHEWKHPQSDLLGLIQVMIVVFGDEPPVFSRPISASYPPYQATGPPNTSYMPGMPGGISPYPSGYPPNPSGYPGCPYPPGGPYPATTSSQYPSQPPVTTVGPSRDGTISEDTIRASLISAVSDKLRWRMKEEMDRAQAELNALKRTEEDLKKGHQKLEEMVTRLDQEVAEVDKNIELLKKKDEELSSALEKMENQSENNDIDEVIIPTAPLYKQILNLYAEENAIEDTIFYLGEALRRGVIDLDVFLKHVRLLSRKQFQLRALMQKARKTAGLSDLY
Chain of N-terminal Xaa-Pro-Lys N-methyltransferase 1 (Homo sapiens) (Q9BV86 whole entry, looked up): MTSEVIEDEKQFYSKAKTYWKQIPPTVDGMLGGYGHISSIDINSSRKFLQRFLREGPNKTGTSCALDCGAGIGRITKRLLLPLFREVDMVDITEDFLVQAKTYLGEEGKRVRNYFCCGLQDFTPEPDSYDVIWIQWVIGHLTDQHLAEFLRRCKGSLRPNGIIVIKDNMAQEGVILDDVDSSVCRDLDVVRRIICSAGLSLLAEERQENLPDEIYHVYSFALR

`CCOc1ccc(CN(CCc2ccc3c(c2)OCO3)Cc2cccc(Br)c2)cc1`: in assay [1], the compound was called inactive.

`CC1(C)CC(O)CC(C)(C)N1O`: the Potency entry in assay [2] is “inactive”. The Z-AUC in assay [3] is 0.107 (inactive); in assay [3] (measured here: PEO1 parental Z-AUC), 0.652; in assay [3] (measured here: PEO4 Z-AUC) it was 0.604.

As for `O=c1cc(C(F)(F)F)c2cc3c4c(c2o1)CCCN4CCC3`, the Potency was 0.651 µM (active) in assay [4]; 50.1 µM (active) in [6]; 39.8 µM (active) in assay [7]; 60.1 µM (active) in assay [8]; 50.1 µM (active) in [10]. The Potency entry in [5] is “inactive”. Also, the call in [9] was inactive.

On to `CC[C@@]1(O)CC(O)c2c(cc3c(c2O)C(=O)c2c(O)ccc(O)c2C3=O)C1C(=O)OC` (stereo not given in full), for which the Potency was 7.94 µM (active) in assay [11], 12.6 µM (active) in [13] and 22.4 µM (active) in [14]. The Potency entry in [12], in assay [5], in assay [6], in assay [7] and in assay [8] was “inactive” each time.
